The source made the active and inactive calls.

Experiment [1] has as its system Plasmodium falciparum Sir2 (PF13_0152, Sir2A). Description: pfSir2 binders on small-molecule microarrays, primary screen, biochemical, small-molecule microarray, 635 nm fluorescence (AID 1098).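 Further: score merges spot fluorescence intensity with its signal-to-noise ratio.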 Conditions: small-molecule microarray binding, fluorescence 635 nm; higher = more signal.
Experiment [2] in a line: small-molecule microarray binders of probe aDKK1, primary screen, biochemical, biotinylated probe, 635/667 nm fluorescence (AID 1099).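 Further: score merges 667nm spot fluorescence with signal to noise across triplicate slides; reference of the scale not given here.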 The following applies: higher = more signal.
Experiment [3] is described as follows: small-molecule microarray binders of probe aCHRDL2, primary screen, biochemical, biotinylated probe, 635/667 nm fluorescence (AID 1100). The following applies: higher = more signal.
A short description of experiment [4]: splicing luciferase reporter signal modulators, primary screen, spliceosome inhibition project, cell-based, HEK293, splice +/- reporter (AID 1101).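 Further: HEK293 cells carrying a splicing-competent luciferase reporter gene; test concentration not given here.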 Conditions: luminescence, 24 h, higher = more signal, called active from +8 up or from −8 down. For orientation: In a reporter assay the amount or activity of a reporter protein is the signal.
For experiment [5], the target named is Fibroblast growth factor 10 (Homo sapiens) (UniProt O15520). Nature of the experiment: FGF10 binders on small-molecule microarrays, primary screen, biochemical, small-molecule microarray, 635 nm fluorescence (AID 1102). The following applies: FGF10 binding, fluorescence 635 nm, higher = more signal.
Fibroblast growth factor 10 (Homo sapiens), sequence (O15520 whole entry, looked up): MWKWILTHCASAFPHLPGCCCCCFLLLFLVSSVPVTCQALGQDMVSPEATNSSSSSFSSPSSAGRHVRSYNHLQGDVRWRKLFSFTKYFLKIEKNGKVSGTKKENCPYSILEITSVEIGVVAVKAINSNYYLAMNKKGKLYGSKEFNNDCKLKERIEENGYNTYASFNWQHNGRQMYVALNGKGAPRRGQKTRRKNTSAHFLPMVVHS
Experiment [6] deals with glycogen synthase kinase-3 (GSK3A per assay name; protocol says GSK3B). Description: GSK3 binders on small-molecule microarrays, primary screen, biochemical, small-molecule microarray, 635 nm fluorescence, GSK3A (AID 1103). Further: the record names both GSK3A and GSK3B. The following applies: small-molecule microarray binding, fluorescence 635 nm; higher = more signal.
Experiment [7] deals with Epidermal growth factor receptor (Homo sapiens) (UniProt P00533). Nature of the experiment: EGFR binders on small-molecule microarrays, primary screen, biochemical, small-molecule microarray, 635 nm fluorescence (AID 1104).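 Further: score merges 667 nm emission intensity with spot signal to noise over triplicate slides.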 The following applies: EGFR binding, higher = more signal.
Epidermal growth factor receptor (Homo sapiens), sequence (P00533 whole entry, looked up): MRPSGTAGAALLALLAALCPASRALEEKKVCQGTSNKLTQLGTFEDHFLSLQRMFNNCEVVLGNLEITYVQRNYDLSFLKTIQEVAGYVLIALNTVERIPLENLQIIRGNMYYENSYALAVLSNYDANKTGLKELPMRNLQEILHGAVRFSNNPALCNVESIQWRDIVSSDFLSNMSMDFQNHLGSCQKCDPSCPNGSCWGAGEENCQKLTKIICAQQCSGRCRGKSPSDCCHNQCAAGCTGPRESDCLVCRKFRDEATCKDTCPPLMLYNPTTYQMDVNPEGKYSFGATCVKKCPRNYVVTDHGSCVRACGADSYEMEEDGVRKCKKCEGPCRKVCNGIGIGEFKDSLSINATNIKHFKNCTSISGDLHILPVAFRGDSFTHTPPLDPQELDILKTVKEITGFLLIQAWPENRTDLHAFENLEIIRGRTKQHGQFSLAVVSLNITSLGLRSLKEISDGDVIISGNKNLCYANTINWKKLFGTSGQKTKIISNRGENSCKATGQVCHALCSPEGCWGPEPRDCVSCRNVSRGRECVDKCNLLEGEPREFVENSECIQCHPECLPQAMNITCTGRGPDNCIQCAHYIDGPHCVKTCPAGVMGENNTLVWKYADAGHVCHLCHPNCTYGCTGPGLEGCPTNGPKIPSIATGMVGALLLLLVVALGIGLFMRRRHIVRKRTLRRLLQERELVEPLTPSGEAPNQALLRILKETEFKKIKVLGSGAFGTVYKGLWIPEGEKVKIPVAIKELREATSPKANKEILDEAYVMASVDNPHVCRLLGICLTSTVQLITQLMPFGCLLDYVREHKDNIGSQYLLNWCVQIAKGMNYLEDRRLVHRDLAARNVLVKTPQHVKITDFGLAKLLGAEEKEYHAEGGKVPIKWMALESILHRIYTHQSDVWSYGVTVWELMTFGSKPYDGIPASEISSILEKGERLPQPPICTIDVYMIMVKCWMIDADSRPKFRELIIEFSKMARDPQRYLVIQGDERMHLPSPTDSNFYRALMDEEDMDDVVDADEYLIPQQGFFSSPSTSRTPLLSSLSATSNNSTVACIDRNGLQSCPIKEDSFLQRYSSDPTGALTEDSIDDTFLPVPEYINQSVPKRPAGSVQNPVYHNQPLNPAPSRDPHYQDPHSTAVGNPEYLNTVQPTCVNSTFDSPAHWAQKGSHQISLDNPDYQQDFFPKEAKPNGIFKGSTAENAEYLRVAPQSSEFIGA
Experiment [8] addresses Follistatin-related protein 3 (Homo sapiens) (UniProt O95633). Description: FSTL3 binders on small-molecule microarrays, primary screen, biochemical, small-molecule microarray, 635 nm fluorescence (AID 1105).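 Further: score merges emission near 667 nm and signal to noise per printed spot across three slides.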 The following applies: FSTL3 binding, higher = more signal.
The target in experiment [9] is Dickkopf-related protein 1 (Homo sapiens) (UniProt O94907). Description: DKK1 binders on small-molecule microarrays, primary screen, biochemical, small-molecule microarray, 635 nm fluorescence scan (AID 1106).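 Further: score merges emission near 667 nm with signal to noise over three replicate slides.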 Conditions: DKK1 binding, higher = more signal.
Dickkopf-related protein 1 (Homo sapiens), sequence (O94907 whole entry, looked up): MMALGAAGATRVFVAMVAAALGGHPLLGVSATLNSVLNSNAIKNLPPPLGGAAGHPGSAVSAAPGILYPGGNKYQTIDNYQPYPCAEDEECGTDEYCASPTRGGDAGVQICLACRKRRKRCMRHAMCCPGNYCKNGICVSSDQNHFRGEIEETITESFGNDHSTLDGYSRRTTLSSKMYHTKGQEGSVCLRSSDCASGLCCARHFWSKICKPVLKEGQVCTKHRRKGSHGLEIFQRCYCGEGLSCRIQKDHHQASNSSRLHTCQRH
In experiment [10] the test system is Inhibin beta A chain (activin A). Nature of the experiment: INHBA (activin A) binders on microarrays, primary screen, biochemical, small-molecule microarray, 635 nm fluorescence scan (AID 1107).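 Further: mouse activin A protein probed at 4.33 µg/mL on printed slides; score merges bound-protein fluorescence near 667 nm with spot signal-to-noise.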 Conditions: small-molecule microarray binding, higher = more signal.

Follistatin-related protein 3 (Homo sapiens), sequence (O95633 whole entry, looked up): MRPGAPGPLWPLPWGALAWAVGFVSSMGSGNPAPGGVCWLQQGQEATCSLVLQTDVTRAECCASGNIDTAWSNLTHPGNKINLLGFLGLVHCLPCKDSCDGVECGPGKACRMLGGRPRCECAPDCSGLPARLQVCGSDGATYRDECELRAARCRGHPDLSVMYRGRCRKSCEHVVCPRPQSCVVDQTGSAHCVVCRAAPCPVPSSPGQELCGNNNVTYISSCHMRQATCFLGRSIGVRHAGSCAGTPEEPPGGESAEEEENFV

On to `COc1cc(Br)cc(C(O)C2C=CC3C(=O)N(C)C(=O)C3N2N2CCCCC2)c1OC` (stereo not given), for which the composite z-score is 0.787 in [1]; 0.655 in [2]; 0.895 in experiment [3]; -0.582 in [5]; -0.524 in experiment [6]; -1.23 in experiment [7]. Besides, the composite z-score was -1.06 in experiment [8], -1.26 in [9] and 0.613 in experiment [10]. In addition, the z-score in experiment [4] was 1.09 (inactive).
`CC(C)C(=C=CC[C@@H](O)c1ccc(OCCO)cc1)C[C@@H](O)COCc1ccccc1`: the composite z-score in experiment [1] was 0.413; in experiment [2], -0.133; in [3], -0.222; in [5], 1.23; in experiment [6], 0.099; in experiment [7] it was -0.516. Besides, the composite z-score in experiment [8] was 0.478; in experiment [9], -0.198; in experiment [10], 0.992. Further, the z-score in [4] is -1.97 (inactive).
As to `COC(=O)[C@@]1(Cc2ccc(OC)cc2)[C@H]2c3cc(C(=O)N(C)C)n(Cc4ccc(S(C)(=O)=O)cc4)c3C[C@H]2CN1C(=O)c1ccccc1`, the composite z-score in experiment [1] was 1.29; in experiment [2], 0.511; in experiment [3], 0.573; in [5] it was -0.0911; in experiment [6], 0.904; in experiment [7], -0.0743. The composite z-score was 1.08 in experiment [8], 0.0527 in experiment [9] and 1.16 in [10]. The z-score in [4] is -0.109 (inactive).
Take `COCCOC(=O)N1C(=O)[C@@]2(c3cc(C#CCNC(N)=O)ccc31)[C@H](C(=O)Nc1nc3ccccc3s1)[C@H]1C(=O)O[C@H](c3ccccc3)[C@H](c3ccccc3)N1[C@@H]2c1ccc(OCCO)cc1`: the composite z-score in experiment [1] was -0.112; in experiment [2], 0.92; in experiment [3], 0.795; in [5] it was 1.11; in [6], 0.755; in experiment [7], 0.373. Moreover, the values for the composite z-score in [8], in [9] and in [10] were 0.963, 1.15 and 0.542, respectively. Moreover, the z-score in experiment [4] was -0.239 (inactive).
In the case of `NCCCCCCNC(=O)[C@@H]1C[C@@H]2C(=O)NCC(=O)N2[C@@H]1c1ccc(O)cc1`, the composite z-score in experiment [1] is 1.45; in experiment [2], -0.0828; in experiment [3] it was -0.0743; in experiment [5], 1.05; in [6], 1.3; in experiment [7] it was 0.574. Further, the composite z-score in [8] is 1.3; in [9], 1.6; in experiment [10], 0.802. Moreover, the z-score in experiment [4] is -0.481 (inactive).
In the case of `COc1ccc(/C=C/C=O)cc1`, the composite z-score was -0.166 in experiment [1]; -0.201 in [2]; -0.32 in experiment [3]; 0.188 in experiment [5]; 0.0929 in experiment [6]; -0.0607 in experiment [7]. Further, the composite z-score in experiment [8] amounted to 0.679; in experiment [9], 0.406; in experiment [10], 0.664. Moreover, the z-score in experiment [4] was -0.903 (inactive).
As to `C=CCNC(=O)[C@@H]1[C@H]2C(=O)O[C@H](c3ccccc3)[C@H](c3ccccc3)N2[C@H](c2ccc(O)cc2)[C@@]12C(=O)Nc1ccc(C#CCNC(N)=O)cc12`, the composite z-score in experiment [1] is 0.213; in experiment [2] it was -0.3; in [3], 0.778; in [5], 0.0464; in experiment [6] it was -0.489; in experiment [7], -0.219. Further, the composite z-score is -0.164 in experiment [8], -0.732 in [9] and -0.0122 in experiment [10]. Moreover, in [4], the z-score was 0.788 (inactive).
In the case of `O=C1c2ccccc2[C@](Cc2ccccc2I)(C(=O)NCC(F)(F)F)[C@H](c2ccc(CO)cc2)N1Cc1ccccc1Cl`, the composite z-score in experiment [1] was 1.4; in experiment [2], -0.0951; in experiment [3], 0.502; in experiment [5] it was 0.588; in experiment [6], 0.539; in [7] it was 0.0527. The composite z-score in experiment [8] is 0.923; in experiment [9], -0.19; in experiment [10] it was 0.41. Moreover, the z-score in experiment [4] was -0.504 (inactive).
For `COC(=O)C(CC#Cc1ccc2c(c1)[C@]1(C(=O)N2)[C@H](C(=O)Nc2nc3ccccc3s2)[C@H]2C(=O)O[C@H](c3ccccc3)[C@H](c3ccccc3)N2[C@@H]1c1ccc(O)cc1)C(=O)OC`, the composite z-score in experiment [1] amounted to 1.18; in experiment [2], 0.381; in [3] it was 0.454; in experiment [5], 1.28; in [6] it was 1.29; in [7] it was 0.642. Moreover, the composite z-score is 1.4 in experiment [8], 0.829 in experiment [9] and 0.381 in experiment [10]. For the same compound, in [4], the z-score was -0.204 (inactive).
For `O=C(c1ccccc1)N1C(=O)[C@]2(COC(c3ccc(OCCCO)cc3)=N2)Cc2ccccc21`, the composite z-score amounted to 1.7 in experiment [1]; 0.688 in experiment [2]; 0.784 in experiment [3]; 1.07 in [5]; 1.32 in experiment [6]; 0.218 in experiment [7]. Also, the composite z-score is 1.23 in experiment [8], 0.427 in experiment [9] and 0.424 in experiment [10]. The z-score in experiment [4] was 0.00817 (inactive).
`CN(C)CCCCCCNC(=O)[C@@H]1C[C@@H]2C(=O)N[C@@H](Cc3ccccc3)C(=O)N2[C@@H]1c1ccc(O)cc1`: the composite z-score in experiment [1] was 1.51; in experiment [2], 0.026; in experiment [3], -0.127; in [5], 1.06; in [6] it was 1.35; in experiment [7], 1.37. The values for the composite z-score in experiment [8], in [9] and in experiment [10] were 1.44, 1.38 and 1.41, respectively. Besides, the z-score in [4] was -0.926 (inactive).

These data come from PubChem BioAssay.
